Source: PubChem BioAssay (NCATS)
Records with an inconclusive call do not appear. Activity calls are given as the source filed them. The call rests on the fitted dose curve; in most records, active means well fitted inhibition curve with a large enough effect; inconclusive means small, poorly fitted or top-dose-only effect; inactive means flat fitted curve, though single readings scatter.

Tests used:
Assay in all cases: qHTS profiling for inhibitors of Plasmodium falciparum proliferation (AID 504749); further: nearly all actives have a fitted effect of over 60% in size
Settings in all cases: P. falciparum in erythrocytes, SYBR Green DNA, 72 h; series mostly up to 28.7 µM
CP262 = system: CP262
Procedure, shortened: (§1)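 P. falciparum-infected erythrocytes (0.3% parasitemia, 2.5% hematocrit) incubated with compound 72 h at 37 C, 5% CO2. Parasite DNA detected by SYBR Green after lysis, overnight at room temperature; normalised to 0.29 uM artemisinin and DMSO.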

CP265 = system: CP265
Procedure, shortened: as §1

CP266 = system: CP266
Procedure, shortened: as §1

CP268 = system: CP268
Procedure, shortened: as §1

CP269 = system: CP269
Procedure, shortened: as §1

CP286 = system: CP286
Procedure, shortened: as §1

CP291 = system: CP291
Procedure, shortened: as §1

CP305 = system: CP305
Procedure, shortened: as §1

CP315 = system: CP315
Procedure, shortened: as §1

CP297 = system: CP297
Procedure, shortened: as §1

Measured: Potency

O=C(O)c1ccccc1C(=O)Nc1ccc(S(=O)(=O)Nc2nccs2)cc1
inactive: CP262 | CP265 | CP266 | CP268 | CP269 | CP286 | CP291 | CP305 | CP315

NS(=O)(=O)c1ccc(NC(=O)CCC(=O)O)cc1
inactive: CP262 | CP265 | CP266 | CP268 | CP269 | CP286 | CP297 | CP305 | CP315

CC(C)c1cc2c(cc1S(=O)(=O)O)[C@@]1(C)CCC[C@@](C)(C(=O)O)[C@@H]1CC2
inactive: CP262 | CP265 | CP266 | CP268 | CP286 | CP291 | CP297 | CP305 | CP315

OCc1ccc(Cl)cc1Cl
inactive: CP262 | CP265 | CP266 | CP268 | CP269 | CP286 | CP291 | CP297 | CP305 | CP315

CN(C(=O)c1c(O)c2ccccc2n(C)c1=O)c1ccccc1
inactive: CP262 | CP265 | CP266 | CP268 | CP269 | CP286 | CP291 | CP297 | CP305 | CP315

c1ccc2[nH]ccc2c1
inactive: CP262 | CP265 | CP266 | CP268 | CP269 | CP286 | CP291 | CP297 | CP305 | CP315

O=C(c1ccccc1)C(O)c1ccccc1 (stereo unspecified)
inactive: CP262 | CP265 | CP266 | CP268 | CP269 | CP286 | CP297 | CP305 | CP315

CN1C(C)(C)CCCC1(C)C
inactive: CP262 | CP265 | CP266 | CP268 | CP269 | CP286 | CP291 | CP297 | CP305 | CP315

COC(=O)c1ccccc1C(=O)c1ccc(OCCN2CCCCC2)cc1
inactive: CP262 | CP265 | CP266 | CP268 | CP269 | CP286 | CP291 | CP297 | CP305 | CP315

COc1ccc(Cc2cnc(N)nc2N)cc1OC
inactive: CP262 | CP265 | CP266 | CP268 | CP269 | CP286 | CP291 | CP305 | CP315

O=S1(=O)OC(c2ccc(O)cc2)(c2ccc(O)cc2)c2ccccc21
inactive: CP262 | CP265 | CP266 | CP268 | CP269 | CP286 | CP291 | CP297 | CP305 | CP315

O=C(O)CCCCC1CCSS1 (stereo unspecified)
inactive: CP262 | CP265 | CP266 | CP268 | CP269 | CP286 | CP291 | CP297 | CP305 | CP315

CN1CCCN=C1COC(=O)C(O)(c1ccccc1)C1CCCCC1 (stereo unspecified)
inactive: CP262 | CP265 | CP266 | CP268 | CP269 | CP286 | CP297 | CP305 | CP315

NC(=O)CCCCC1CCSS1 (stereo unspecified)
inactive: CP262 | CP265 | CP266 | CP268 | CP269 | CP286 | CP291 | CP297 | CP315

CCN(CC)CCc1nc(-c2ccccc2)no1
inactive: CP262 | CP265 | CP266 | CP268 | CP269 | CP286 | CP291 | CP297 | CP305 | CP315

Cc1c(N(C)C)c(=O)n(-c2ccccc2)n1C
inactive: CP262 | CP265 | CP266 | CP268 | CP269 | CP286 | CP297 | CP305 | CP315

CCc1nnc(NS(=O)(=O)c2ccc(N)cc2)s1
inactive: CP262 | CP265 | CP266 | CP268 | CP269 | CP286 | CP291 | CP297 | CP305 | CP315

Cc1c(NC(C)C)c(=O)n(-c2ccccc2)n1C
inactive: CP262 | CP265 | CP268 | CP269 | CP286 | CP291 | CP297 | CP305 | CP315

Cn1c([N+](=O)[O-])cnc1COC(N)=O
inactive: CP262 | CP265 | CP266 | CP269 | CP286 | CP291 | CP297 | CP305 | CP315

CCCCCCCC(=O)OCC(COC(=O)CCCCCCC)OC(=O)CCCCCCC
inactive: CP262 | CP265 | CP268 | CP269 | CP286 | CP291 | CP297 | CP305 | CP315

CCCCCCCCCCC(CO)CCCCCCCC (stereo unspecified)
inactive: CP262 | CP265 | CP266 | CP268 | CP286 | CP291 | CP297 | CP315

Cc1ncc(CO)c(CN)c1O
inactive: CP265 | CP266 | CP268 | CP269 | CP286 | CP291 | CP297 | CP305 | CP315
